In the library only some 4.1% were active in any assay of this set; here they are far more common.
tim10-1 inh = growth inhibitors of tim10-1 mutant yeast, primary screen, luminescence, uHTS | actives 2.2% (n = 330,000) | AID 463190, 2010 | S. cerevisiae tim10-1 ts strain growth, BacTiter-Glo, 24 h | inhibition, % at 20 µM;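 active = inhibition of at least 40%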;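 also: mutant grown at 25 °C; 0% = DMSO wells with yeast and 100% = wells holding no yeast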
NALP1 yeast inh = NALP1 inflammasome inhibitors in reconstituted yeast, colorimetric, S. cerevisiae, triplicate retest; S. cerevisiae NALP1/ASC/caspase-1 growth, X-gal OD620, 72 h; inhibition, % at 10 µM; actives 0.61% (n = 280,000); in the data active = inhibition mostly above about 24%, no sharp cut-off; inactive = mostly below about 32%
NLRP3 yeast inh = NALP3 inflammasome inhibitors in reconstituted yeast, primary screen, luminescence, uHTS. AID 2825, 2010. inhibition, % at 10 µM. Yeast reconstituted NLRP3/ASC/caspase-1, beta-gal luminescence, 24 h. actives 0.39% (n = 330,000);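 active = inhibition of 50% or more; inactive = inhibition below 50%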;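 also: plate controls were induced DMSO wells for no effect and uninduced yeast grown without galactose for full effect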
tim23-1 inh = growth inhibitors of tim23-1 mutant yeast, primary screen, luminescence, uHTS; S. cerevisiae tim23-1 growth, BacTiter-Glo luminescence, 24 h; actives 1.3% (n = 330,000); inhibition, % at 20 µM; AID 463212, 2010;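 active = growth inhibition of the mutant yeast at or above 50%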;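 also: temperature-sensitive mutant grown at 25 °C; plate controls were DMSO-treated mutant yeast for no effect and medium wells lacking yeast for full effect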
TIM10 inh = growth inhibitors of isogenic TIM10 control yeast, primary screen, counter-screen for tim10-1 yeast inhibitor project, luminescence, uHTS; S. cerevisiae TIM10 strain growth, BacTiter-Glo luminescence, 24 h; AID 463195, 2010; actives 1.4% (n = 330,000); inhibition, % at 10 µM;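 active = inhibition of 40% or more at the single tested concentration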;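 also: wild-type TIM10 isogenic control strain grown at permissive 25 °C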
tim10-1 confirm = growth inhibitors of tim10-1 mutant yeast, confirmation, single concentration, luminescence, S. cerevisiae; shares compounds with tim10-1 inh; actives 56% (n = 7,400); inhibition, % at 20 µM; S. cerevisiae tim10-1 ts strain growth, BacTiter-Glo, 24 h; AID 463213, 2010;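 active = inhibition of yeast growth at or above a set limit in either of two repeat tests at 20 µM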;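 also: tim10-1 mutant grown at permissive 25 °C to find synthetic lethal compounds; 0% = DMSO yeast wells and 100% = medium wells without yeast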
Numbers without * were called inactive; / = no result given.

SMILES	tim10-1 inh	NALP1 yeast inh	NLRP3 yeast inh	tim23-1 inh	TIM10 inh	tim10-1 confirm
CC(C)COC(=O)NC1c2ccccc2Oc2ccccc21	1.8	3.4	11.9	-11.1	-11.6	/
CC(C)Cc1cc(C(=O)N2CCC(N3CCC(C(=O)NC4CC4)CC3)CC2)n[nH]1	-1.9	-9.9	17.3	3.9	-5.1	/
CCOc1ccc(-n2c(C)nc(O)c2N=Nc2ccccc2)cc1	4.3	6.0	-5.3	-2.3	11.1	/
CCOC(=O)C1=C(C)N=c2s/c(=C\c3ccc(OCC(=O)O)cc3)c(=O)n2C1c1ccccc1 (stereo not given)	29.4	3.9	22.0	21.9	8.4	/
O=C(Nc1nc2ccc(Cl)cc2s1)c1ccco1	40.1*	-7.3	20.1	33.6	39.4	29.9
CC(=O)Nc1ccc(NC(=O)CSc2ncc(C(=O)Nc3ccccc3)c(=O)n2C)cc1	-5.5	/	-4.3	-5.3	5.6	/
C=CC(=O)Oc1ccc(N2Cc3ccccc3C2=O)cc1	59.5*	/	-29.7	21.2	3.5	67.7*
CCOc1ccc(S(=O)(=O)N2CCCC(C(=O)NC3CCCC3)C2)cc1 (stereo not given)	-5.3	-9.1	10.4	8.2	3.9	/
Cc1onc(-c2cccc(Cl)c2Cl)c1C(=O)O/N=C(\N)c1ccc([N+](=O)[O-])o1	44.1*	23.3	11.4	39.9	38.2	2.5
COc1ccc(-c2oc3ccc(N4CCOCC4)cc3c2C#CC2(O)CCCCC2)cc1	41.1*	/	0.3	35.7	23.0	12.4
CN(Cc1ccc(-n2cccn2)cc1)Cc1nc(-c2cnccn2)no1	15.8	0.9	-6.0	11.5	-10.3	/
Clc1cccc(CN2CCc3c([nH]c4ccccc34)C2)c1	45.2*	28.0	8.1	25.1	34.6	43.8*
O=C(NCC(=O)N1CCC2(CC1)NCCc1[nH]cnc12)c1cccc(Cl)c1	0.3	4.5	-2.8	-9.1	-8.0	/
Cc1cccc(NC(=O)CSc2c3c(nc4ccccc24)CCC3)n1	24.3	-5.1	11.8	16.0	13.7	/
CCN(CC)S(=O)(=O)c1ccc(/C=C/C(=O)OCC(=O)Nc2cccnc2Cl)cc1	15.7	/	12.1	29.9	13.9	/
CN1CCN(c2ccccc2NC(=O)c2ccc(-c3cccc([N+](=O)[O-])c3)o2)CC1	/	0.2	/	/	/	/
CC(NC(=O)COC(=O)CC(c1ccccc1)c1ccccc1)c1ccccc1 (stereo not given)	21.9	22.9	-14.0	27.8	16.4	/
Cc1cc(Cl)c(S(=O)(=O)N2CCN(c3ccccn3)CC2)cc1OCC(N)=O	2.6	-2.1	11.9	6.5	9.3	/
OCCC#Cc1c(-c2ccsc2)sc2ccccc12	46.4*	-6.6	-20.2	-0.4	2.0	28.5
COC(C/C=C\C(=O)COCc1ccccc1)OC	37.1	/	12.4	18.4	19.8	/
CCN(C(=O)c1cccc(S(=O)(=O)N(C)C)c1)C12CC3CC(CC(C3)C1)C2	41.2*	5.7	1.5	43.3	21.6	23.2
COc1cccc(C(=O)CSc2nnnn2C2CCCCC2)c1	44.1*	5.6	17.9	46.3	11.1	36.8*
Clc1ccc(-c2nc3cnccn3c2NC2CCCC2)cc1	49.6*	-5.1	12.7	30.0	23.0	23.2
COC(=O)c1ccc(OC(=O)CS(=O)c2ccccc2[N+](=O)[O-])cc1 (stereo not given)	55.4*	14.1	-6.0	36.0	27.5	35.5*
OC1(C#Cc2c(-c3ccsc3)oc3ccc(N4CCOCC4)cc23)CCCCC1	41.0*	/	-0.7	30.8	24.4	5.4
SMILES	tim10-1 inh	NALP1 yeast inh	NLRP3 yeast inh	tim23-1 inh	TIM10 inh	tim10-1 confirm
Cc1cc2nn(-c3cccc4ccccc34)nc2cc1N	25.5	39.7	1.8	27.9	22.4	/
CNc1sc(C(=O)c2ccccc2F)c(N)c1-c1nc2ccccc2s1	46.5*	24.9	27.5	23.6	35.2	35.1*
CCOc1ccnc2c1c(=O)n(Cc1cc(OC)cc(OC)c1)c(=O)n2C	9.5	17.2	4.3	-0.7	9.1	/
S=c1[nH]nc(-c2ccccn2)n1/N=C/c1cccc2ccccc12	41.3*	28.4	15.1	39.4	31.6	11.2
CCN1C(=O)[C@H]2[C@H]3[C@H](O)[C@H](O)C/C(=N\O[C@H](C)c4cn([C@H](CO)Cc5ccccc5)nn4)[C@@H]3CC[C@H]2C1=O	9.2	19.7	-3.0	11.8	13.1	/
O=C(Cc1ccccc1)Nc1nc(-c2cccs2)cs1	35.8	17.2	21.9	34.2	25.4	/
COc1ccc(NC(=O)c2cccc(OS(=O)(=O)N(C)C)c2)cc1	10.6	13.9	6.0	-12.3	5.1	/
Cc1ccc(S(=O)(=O)NC(=O)N(CCC#N)Cc2ccccc2)cc1	-6.0	0.5	0.6	-0.2	12.0	/
CCn1c2c(c3cc(Cl)ccc31)CCCC2=O	12.9	22.2	44.3	-2.1	-25.7	/
C[n+]1c(/C=C/c2ccc(O)cc2)ccc2ccccc21	17.9	4.7	29.1	26.9	38.1	/
Cc1cccc(C)c1NC(=S)NCCSc1ccc(Cl)cc1	41.7*	9.0	7.8	16.6	31.1	23.5
Cn1c(=O)c2c(nc(SCC(=O)NCc3ccc4c(c3)OCO4)n2Cc2ccc(Cl)cc2)n(C)c1=O	40.7*	4.4	2.6	13.2	23.2	5.4
O=C(CCc1nnc(CCCCc2ccccc2)o1)NCCN1CCCCC1=O	3.0	-4.6	9.9	-1.8	-14.3	/
Cc1cc(C)c(C#N)c(SCC(=O)c2cccs2)n1	43.7*	10.7	24.3	28.0	9.2	27.1
O=C(NCCCSc1ccccc1)c1cc(Cl)ccc1O	47.2*	2.4	40.2	48.2	25.2	26.1
S=C(NCCc1cnc[nH]1)NC1CCCC1	-2.8	-4.7	6.4	-2.2	3.7	/
Cc1ccccc1CC1(CO)CCCN(C(=O)c2cc(Cl)ccc2F)C1 (stereo not given)	41.9*	-4.0	6.7	29.8	-5.1	31.9*
CC1CC(C)CN(S(=O)(=O)c2ccc(C(=O)Nc3nnc(-c4cccs4)o3)cc2)C1 (stereo not given)	41.7*	16.3	0.9	6.4	18.0	21.3
COc1ccc(NC(=O)c2cc(-c3ccco3)nc3ccccc23)cc1	-1.7	/	16.1	2.5	-12.4	/
O=C(NCC1CCCCC1)c1cccc([N+](=O)[O-])c1	3.3	1.5	28.3	21.1	-7.8	/
COc1ccccc1NS(=O)(=O)c1cc(-c2cnc(C3CC3)o2)ccc1C	45.0*	16.3	-10.6	44.9	-2.2	11.8
O=C1N/C(=C/c2ccc(N3CCOCC3)o2)C(=O)N1c1cccc(Cl)c1	43.1*	-6.4	36.5	18.2	3.6	35.6*
CCSc1nnc(NC(=O)CN2C(=O)N(C)C3(CCCCC3)C2=O)s1	96.6*	/	24.9	9.3	10.1	13.3
CCn1c2ccccc2c2nc3cc(OC)c(OC)cc3nc21	29.7	5.9	29.4	42.1	29.9	/
O=C(/C=C/c1ccccc1)OCN1C(=O)c2ccccc2C1=O	21.8	2.2	-11.8	18.6	25.6	/
CC(C)C(=O)NNC(=O)CSc1nnnn1C(C)C	-3.2	0.0	11.9	-2.4	-7.0	/
CCOC(=O)c1c(C)oc2c1c(C=NCCO)c(O)c1ccccc12	/	4.7	/	/	/	/

Source: PubChem
